# Only some compounds are listed: those with a hit (about 11% of all), similar ones and a draw of the others.
# HP1b binding inh – HTS for Inhibitors of HP1-beta Chromodomain Interactions with Methylated Histone Tails; AlphaScreen HP1-beta / biotin-H3K9me3 peptide binding; Potency, µM (series often up to 114 µM), inactives show top-dose activity change, negative = inhibition, hits mostly inhibitors; 390,000 tested, 0.56% active; AID 540317, 2011; also: potency is read from the fitted curve at half-maximal effect; nearly all actives have a fitted effect of over 70% in size
#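 HP1-beta protein (50 nM final) preincubated 30 min at room temperature with biotinylated H3(1-18)K9me3 peptide (50 nM) in PBS pH 7.4, 0.01% Tween-20, then compound added for 30 min. AlphaScreen streptavidin donor/nickel chelate acceptor beads (10 ug/mL final), 30 min dark, luminescence read.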
# JMJD2A Tudor – qHTS Assay for Inhibitors of JMJD2A-Tudor Domain; Lysine-specific demethylase 4A (Homo sapiens), O75164; AlphaScreen JMJD2A-Tudor / H3K4me3 peptide binding; 390,000 tested, 4.4% active; Potency, µM (top dose mostly 114 µM), without a hit: at the top dose activity change, negative = inhibition, hits mostly inhibitors; also: potency is read from the fitted curve at half-maximal effect; % is scaled to controls: 0 for no effect and ±100 for the full control effect; nearly all actives have a fitted effect of over 50% in size
# Target sequence (O75164 whole entry, looked up, the tested form may be a part): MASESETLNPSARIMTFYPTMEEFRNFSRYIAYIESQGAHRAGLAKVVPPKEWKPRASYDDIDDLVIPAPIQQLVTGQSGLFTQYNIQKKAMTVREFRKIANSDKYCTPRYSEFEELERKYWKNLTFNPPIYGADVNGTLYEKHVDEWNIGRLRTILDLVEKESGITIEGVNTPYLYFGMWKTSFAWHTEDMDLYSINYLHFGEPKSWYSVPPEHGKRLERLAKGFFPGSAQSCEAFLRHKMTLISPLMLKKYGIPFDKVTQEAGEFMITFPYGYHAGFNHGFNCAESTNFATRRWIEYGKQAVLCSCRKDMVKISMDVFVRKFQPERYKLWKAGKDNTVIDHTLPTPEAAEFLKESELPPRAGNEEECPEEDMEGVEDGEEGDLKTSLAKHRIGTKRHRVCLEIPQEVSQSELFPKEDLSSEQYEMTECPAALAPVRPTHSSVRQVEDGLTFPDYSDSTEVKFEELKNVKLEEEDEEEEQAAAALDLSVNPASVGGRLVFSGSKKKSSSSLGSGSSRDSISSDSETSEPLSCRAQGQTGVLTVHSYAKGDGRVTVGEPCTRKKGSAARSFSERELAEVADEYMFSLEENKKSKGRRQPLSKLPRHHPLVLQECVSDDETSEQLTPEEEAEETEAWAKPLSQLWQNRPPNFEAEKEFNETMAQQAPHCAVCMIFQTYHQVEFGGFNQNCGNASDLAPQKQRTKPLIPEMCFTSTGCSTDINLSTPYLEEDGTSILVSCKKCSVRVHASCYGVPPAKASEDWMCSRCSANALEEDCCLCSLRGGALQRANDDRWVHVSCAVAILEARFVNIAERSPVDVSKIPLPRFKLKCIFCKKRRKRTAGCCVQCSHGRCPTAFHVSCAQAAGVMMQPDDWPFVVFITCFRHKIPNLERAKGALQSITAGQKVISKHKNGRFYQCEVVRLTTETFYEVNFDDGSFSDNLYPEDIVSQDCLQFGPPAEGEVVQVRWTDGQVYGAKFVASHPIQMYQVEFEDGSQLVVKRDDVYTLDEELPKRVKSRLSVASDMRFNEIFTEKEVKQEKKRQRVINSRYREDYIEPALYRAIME
# G9a inh – qHTS Assay for Inhibitors of Histone Lysine Methyltransferase G9a; G9a H3K9 monomethylation, AlphaScreen, 2 h; Potency, µM (series often up to 102 µM), for inactives: at the top dose activity, negative = inhibition, usual class: inhibitors; 350,000 tested, 8.8% active; AID 504332, 2011; also: potency is read from the fitted curve at half-maximal effect; % is scaled to controls: 0 for no effect and ±100 for the full control effect; nearly all actives have a fitted effect of over 75% in size
#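 Quantitative HTS format: methyltransferase activity on a biotin-tagged H3K9 peptide is measured by AlphaScreen, using a rabbit anti-monomethyl-H3K9 antibody with streptavidin donor and anti-IgG acceptor beads. Final levels are 20 nM enzyme, 500 nM peptide, 20 uM SAM; 2 h RT.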
# L3MBTL1 inh – qHTS Assay for the Inhibitors of L3MBTL1; Lethal(3)malignant brain tumor-like protein 1 (Homo sapiens), Q9Y468; AlphaScreen L3MBTL1–H3K9me1 peptide binding; 230,000 tested, 0.66% active; AID 485360, 2010; Potency, µM (top dose mostly 57.1 µM), inactives show at the highest dose activity, negative = inhibition, actives largely listed as inhibitors; also: potency is read from the fitted curve at half-maximal effect; % is scaled to controls: 0 for no effect and ±100 for the full control effect; nearly all actives have a fitted effect of over 60% in size
#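 AlphaScreen assay: L3MBTL1 (50 nM final) was preincubated 30 min at room temperature with biotinylated H3(1-15)K9me1 peptide (75 nM final), then 30 min with library compounds; streptavidin donor and nickel chelate acceptor beads (10 ug/mL final) added, 30 min dark.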
# BAZ2B inh – qHTS Assay for Inhibitors of BAZ2B; Bromodomain adjacent to zinc finger domain protein 2B (Homo sapiens), Q9UIF8; AlphaScreen BAZ2B-H3K14Ac peptide displacement; Potency, µM (highest dose often 114 µM), for inactives: top-dose activity change, negative = inhibition, actives largely listed as inhibitors; 360,000 tested, 4.4% active; AID 504333, 2011; also: potency is read from the fitted curve at half-maximal effect; % is scaled to controls: 0 for no effect and ±100 for the full control effect; nearly all actives have a fitted effect of over 60% in size
#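 Compounds, titrated to a top concentration of 110 uM, were incubated 30 min at room temperature with preformed BAZ2B/acetyl-K14 H3 peptide complex (50 nM each). Proximity signal was measured by AlphaScreen after 20 min with beads.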
# PI5P4Ka inh – qHTS for Inhibitors of phosphatidylinositol 5-phosphate 4-kinase (PI5P4K); max response, %; AID 652105, 2013; 330,000 tested, 1.2% active; Phosphatidylinositol 5-phosphate 4-kinase type-2 alpha (Homo sapiens), P48426; PI5P4Kalpha enzyme, ADP-Glo luminescence, 60 min; stronger effect = lower value; active = max response of -50% or lower; inconclusive = between -30% and -50%; inactive = -30% or higher; also: value at the top dose of about 77 µM; % is scaled to controls: 0 for no effect and ±100 for the full control effect
#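 Controls without substrate or without enzyme flank wells where PI5P4Kalpha converts substrate using 5 microM ATP (final). Incubation lasts 60 minutes at room temperature; ADP formed is read by ADP-Glo luminescence.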
# An asterisk follows results filed as active; ? = inconclusive; . = no result given; ! = not active in a repeat; [ ] = dose if it differs, or a comment. Unless noted, calls follow the shape of the dose curve; as a rule, active = well fitted inhibition curve with a large enough effect; inconclusive = small, poorly fitted or top-dose-only effect; inactive = no such curve, though single readings can be large or run the other way.
SMILES,HP1b binding inh,JMJD2A Tudor,G9a inh,L3MBTL1 inh,BAZ2B inh,PI5P4Ka inh
CCN(CC)S(=O)(=O)c1ccc(C(=O)NC2=C(C(=O)OC)SCC2)cc1,-15%,40µM*,22%[12.7 µM],-20%,?,.
COc1ccc(C2=C(Nc3ccc(C)cc3)c3ccccc3C2=O)cc1,1%,?,10%[59 µM],-13%,?,-1
Cc1ccc(C)c2sc(N)nc12,19%,-8%,-31%,0%,-5%,3
CCOC(=O)c1ccc(N2C(=O)c3n[nH]c(-c4ccco4)c3C2c2ccc([N+](=O)[O-])cc2)cc1 (stereo unspecified),-25%,?,?,-31%,40µM*,-23
COc1ccc(Cl)cc1NC(=O)c1ccccc1C,102%,47%,13%[59 µM],17%,42%,11
CC(/C=C/C=C/c1ccccc1)=N\NC(=O)c1cccnc1,24%,-10%,66%[59 µM],.,3%,-19
CN(C)c1ccc(/C=C(\NC(=O)c2ccccc2)C(=O)NCCCn2ccnc2)cc1,-26%,50µM*,50µM*,.,28µM*,4
COCCCNC(=O)NC(CCC(C)C)c1c(-n2cccc2)sc2c1CCN(C)C2 (stereo unspecified),16%,-42%,?,.,-17%,.
Nc1ccc(N=Nc2ccccc2)c2ccccc12,-9%,35µM*,10µM*,32µM*,11µM*,20
O=C1c2ccccc2C(=O)c2c1oc(C(F)(F)F)c2C(=O)c1ccccc1,?,?,4µM*,8%,7.1µM*,-3
COc1ccc(/C=N/NC(=O)COc2ccc3ccccc3c2)c(C(=O)O)c1OC,20%,50µM*,-6%[59 µM],2%,-11%,-18
FC(F)(F)c1cnc(NNC(=S)Nc2cccnc2)c(Cl)c1,-2%,-35%,22µM*,.,-1%,-17
CCOc1ccc(NS(=O)(=O)c2ccc(NC(=O)c3ccccn3)cc2)cc1,13%,-13%,7%[12.7 µM],4%,13%,4
Cc1cc(C)c([N+](=O)[O-])cc1-c1ccc(/C=N/c2c(-c3ccco3)nc3ccccn23)o1,?,6.3µM*,17%[0.501 µM],?,10µM*,?
O=C(CNC(=O)c1ccc2c(c1)OCO2)N/N=C/c1cc(Br)ccc1O,13%,?,79µM*,.,-9%,10
CC1CCC2(CC1)NC(=O)N(CC(=O)Nc1cccc(S(=O)(=O)N3CCCCC3)c1)C2=O (stereo unspecified),-3%,?,.,-5%,.,6
O=C1c2ccccc2C(=O)N1CSc1nnc(Nc2ccccc2F)s1,19%,-16%,10µM*,2%,-14%,-11
CCN(CC)C(=O)CSc1n[nH]c(=O)n1CCc1ccccc1,10%,-11%,5%,.,5%,-3
Cc1ccc2nc(Nc3ccc(C)c(F)c3)c3nncn3c2c1,25%,1%,12%[59 µM],.,3%,.
COc1cc(/C=C(/C#N)C(=O)Nc2ccccc2)c(Br)cc1OCc1ccc(C(=O)O)cc1,-26%,?,?,.,?,5
Cc1onc(C(=O)Nc2ccccc2C(F)(F)F)c1[N+](=O)[O-],36%,-12%,.,.,-4%,1
COc1cc(C(=O)NCC(=O)OCC(=O)c2cccc3ccccc23)cc(OC)c1OC,7%,-4%,71µM*,.,-24%,-8
CCSc1ccc2nnc(-c3cccc(F)c3)n2n1,-37%,79µM*,4µM*,?,11%,.
Cc1ccc(-c2c(C)n3c4c(=O)n(C)c(=O)n(C)c4nc3n2-c2cccc(O)c2)cc1,22%,-7%,-40%[59 µM],.,-8%,.
O=S(=O)(c1ccccc1F)N1CCN(Cc2cc3c(cc2O)OCO3)CC1,39%,?,?,-11%,?,-8
SMILES,HP1b binding inh,JMJD2A Tudor,G9a inh,L3MBTL1 inh,BAZ2B inh,PI5P4Ka inh
O=C(O)c1ccccc1/C=N/NC(=O)c1cc(-c2ccco2)nc2ccccc12,?,50µM*,14µM*,?,20µM*,-94*
Cc1cccc(-n2cnc3cc(C(=O)NCc4ccccc4Cl)ccc32)c1,16%,-27%,-25%[59 µM],.,?,.
O=C(CC1Nc2cccc3cccc(c23)NC1=O)Nc1ccc(F)cc1 (stereo unspecified),-13%,-27%,?,-7%[2.29 µM],?,-18
N#Cc1ccc(OC(=O)c2cnccn2)cc1,8%,?,32µM*,.,79µM*,-1
CCCCNc1c(-c2cccc(-c3cc(C(C)=O)cs3)c2)nc2ccc(C)cn12,-26%,25µM*,-16%[2.33 µM],?,35µM*,-11
CC1(C)CC(=O)C2=C(C1)Nc1ccccc1[S@]2=O,28%,-6%,19%,3%,-1%,-2
Cc1ccc(-n2c(C)cc(C(=O)Cn3nc(C(=O)O)c4ccccc4c3=O)c2C)cc1,-20%,?,79µM*,-6%,-10%,-3
CCc1cc2c(cc3c(=O)n(CC(=O)NCCc4ccccc4)ncn32)s1,3%,-21%,-5%[59 µM],.,1%,.
Cc1ccc(CCNC(=O)c2ccc3c(c2)N(Cc2cccc(Cl)c2)C(=O)c2ccccc2S3(=O)=O)cc1,29%,-6%,-2%[59 µM],.,2%,.
COc1ccc2c(c1)C1C=CCC1C(c1cc3c(cc1Br)OCO3)N2 (stereo unspecified),-44%,22µM*,40µM*,?,35µM*,.
Cc1ccc(OCC(=O)N2CCN(C(=O)c3ccc([N+](=O)[O-])cc3)CC2)cc1,14%,-7%,50µM*,4%,-7%,-4
O=C(NC1CCCCC1)C(=S)NCCc1ccccc1,-15%,-5%,11µM*,0%,-9%,-1
Cc1cc(=O)[nH]c2nnc(SCC(=O)Nc3ccc(OC(F)(F)F)cc3)n12,31%,-6%,6%[59 µM],.,0%,.
CNC(=O)c1cc(C(=O)c2ccc(Cl)cc2)c[nH]1,33%,-18%,-6%,.,?,-4
COc1ccc(NC2CCCCC2NS(=O)(=O)c2ccc(C)cc2)cc1 (stereo unspecified),?,?,14µM*,.,50µM*,-2
N#Cc1cccc2c1-c1ccccc1/C2=N/NC(N)=S,-16%,?,89µM*,.,?,-17
COC(=O)c1ccc(C(=S)N2CCCCC2)cc1,26%,-5%,21%[12.7 µM],1%,-15%,0

# Bioassay records from PubChem.
